These results are taken from PubChem BioAssay (Tox21).

SMILES strings stand for the structures. Results filed as inconclusive are left out. A call without a number means that no potency is given here. Calls of active or inactive are those of the source. Unless noted, calls follow the shape of the dose curve; as a rule, active = well fitted curve in the direction sought with a large enough effect in the repeat runs; inconclusive = weak or mixed curves; inactive = no such curve, though single readings can be large; an effect the other way counts as inactive or inconclusive.

Sequence of Estrogen receptor (Homo sapiens) (P03372 whole entry, looked up): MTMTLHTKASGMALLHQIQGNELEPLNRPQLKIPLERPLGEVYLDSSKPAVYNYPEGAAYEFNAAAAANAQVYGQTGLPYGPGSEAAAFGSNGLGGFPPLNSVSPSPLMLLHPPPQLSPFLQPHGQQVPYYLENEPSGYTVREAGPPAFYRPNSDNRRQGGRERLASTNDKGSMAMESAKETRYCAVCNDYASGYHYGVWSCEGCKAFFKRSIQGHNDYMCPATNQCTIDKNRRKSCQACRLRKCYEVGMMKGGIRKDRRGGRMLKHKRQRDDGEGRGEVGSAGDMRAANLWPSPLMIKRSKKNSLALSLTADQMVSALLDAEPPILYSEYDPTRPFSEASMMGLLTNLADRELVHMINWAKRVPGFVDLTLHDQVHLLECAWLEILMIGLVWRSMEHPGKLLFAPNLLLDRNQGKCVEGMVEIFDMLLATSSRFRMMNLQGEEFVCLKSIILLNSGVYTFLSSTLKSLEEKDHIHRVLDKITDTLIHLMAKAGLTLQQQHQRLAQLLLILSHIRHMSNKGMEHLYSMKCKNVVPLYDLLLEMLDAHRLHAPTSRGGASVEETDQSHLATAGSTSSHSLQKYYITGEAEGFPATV

The first test has as its target Estrogen receptor (Homo sapiens) (UniProt P03372). Briefly: qHTS assay to identify small molecule agonists of the estrogen receptor alpha (ER-alpha) signaling pathway (AID 743075; calls by dose curve;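 also: HEK293 GripTite cells with ER-alpha and UAS-driven beta-lactamase reporter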). Conditions: HEK293 ER-alpha-UAS-bla, beta-lactamase FRET ratio, 18 h; series mostly up to 70.1 µM.
Turning to `CN(C)c1ccncc1`, the Potency result was “inactive”.
As to `CCC(C)SSC(C)CC` (configuration not stated), the Potency result is “inactive”.
Turning to `CN(C)CCc1c[nH]c2ccc(CS(=O)(=O)N3CCCC3)cc12`, the Potency entry was “inactive”.
Take `CC(C)(O)c1ccc(C(C)(C)O)cc1`: the Potency result was “inactive”.
Turning to `CCCCOCCCC`, the Potency entry was “inactive”.
On to `C=CCOC(=O)CCCCCCCC`, for which the Potency result was “inactive”.
With `C/C(Cl)=C/CCl`, the Potency entry is “inactive”.
Still for that read-out and setting: for `CC(=O)OC1CCC(C(C)(C)C)CC1` (configuration not stated) the value was “inactive”; for `CCOC(=O)c1ccc(N(C)C)cc1`, “inactive”; for `Cc1cc(C)c(C)c(C)c1`, “inactive”.
With `C[C@@H]1CC[C@@]2(OC1)O[C@H]1C[C@H]3[C@@H]4CC[C@H]5C[C@@H](O)CC[C@]5(C)[C@H]4CC(=O)[C@]3(C)[C@H]1[C@@H]2C`, the Potency entry was “inactive”.
Consider `CC(=O)Nc1ccc(S(=O)(=O)Nc2cc(C)on2)cc1`, for which the Potency entry was “inactive”.
On to `CCCCCCCCCCCCCCCCN(C)C`, for which the activation was -5.38% [at 6.71 µM] (inactive).
For the molecule `C/C=C/C(=O)CCCC`, the Potency result is “inactive”.
The same measure, in the same setting: then `CCN(CC)CC`, with “inactive”; and `Cc1ccc2cccnc2c1`, with “inactive”.
Take `c1coc(Cn2cccc2)c1`: the Potency entry was “inactive”.
The same measure, in the same setting: for `O=C(O)/C=C(\CC(=O)O)C(=O)O` the value was “inactive”; for `CC(C)(C)C(=O)NCCCC(=O)O`, “inactive”; for `Cc1ccc(Br)cc1`, “inactive”.
For `COC(=O)N/N=C/c1c[n+]([O-])c2ccccc2[n+]1[O-]`, the Potency result was “inactive”.
Take `COc1cc(OC)cc(OC)c1`: the Potency result is “inactive”.
Still for that read-out and setting: then `CC(CN1CC(=O)NC(=O)C1)N1CC(=O)NC(=O)C1` (configuration not stated), with “inactive”.
For the molecule `Cc1ccc(NC(N)=O)cc1`, the Potency result is “inactive”.

For the next test the target is unchanged. Put plainly: qHTS assay to identify small molecule agonists of the estrogen receptor alpha (ER-alpha) signaling pathway using the BG1 cell line (AID 743079). Also: nearly all actives have a fitted effect of over 20% in size. Also: potency is read from the fitted curve at half-maximal effect. Conditions: BG1Luc4E2 cells, ERE-luciferase agonist, 22 h; series mostly up to 70.3 µM.
On to `CN(C)c1ccncc1`, for which the Potency result is “inactive”.
`CCC(C)SSC(C)CC` (configuration not stated): the Potency result was “inactive”.
Still for that read-out and setting: for `CN(C)CCc1c[nH]c2ccc(CS(=O)(=O)N3CCCC3)cc12` the value was “inactive”; for `CC(C)(O)c1ccc(C(C)(C)O)cc1`, “inactive”; for `CCCCOCCCC`, “inactive”.
On to `C=CCOC(=O)CCCCCCCC`, for which the Potency entry was “inactive”.
Turning to `CC(=O)OC1CCC(C(C)(C)C)CC1` (configuration not stated), the Potency entry is “inactive”.
Regarding `CCOC(=O)c1ccc(N(C)C)cc1`, the Potency is 54.5 µM (active).
As for `Cc1cc(C)c(C)c(C)c1`, the Potency entry is “inactive”.
For `C[C@@H]1CC[C@@]2(OC1)O[C@H]1C[C@H]3[C@@H]4CC[C@H]5C[C@@H](O)CC[C@]5(C)[C@H]4CC(=O)[C@]3(C)[C@H]1[C@@H]2C`, the Potency entry was “inactive”.
Consider `CC(=O)Nc1ccc(S(=O)(=O)Nc2cc(C)on2)cc1`, for which the Potency entry is “inactive”.
For `CCCCCCCCCCCCCCCCN(C)C`, the activation was -2.47% [at 8.47 µM] (inactive).
On to `C/C=C/C(=O)CCCC`, for which the Potency entry is “inactive”.
Turning to `CCN(CC)CC`, the Potency entry is “inactive”.
Same read-out and setting: then `Cc1ccc2cccnc2c1`, with “inactive”.
For the molecule `c1coc(Cn2cccc2)c1`, the Potency result is “inactive”.
Still for that read-out and setting: for `CC(C)(C)C(=O)NCCCC(=O)O` the value was “inactive”.
Same read-out and setting: for `Cc1ccc(Br)cc1` the value was “inactive”.
For the molecule `COC(=O)N/N=C/c1c[n+]([O-])c2ccccc2[n+]1[O-]`, the Potency result is “inactive”.
In the case of `COc1cc(OC)cc(OC)c1`, the Potency result was “inactive”.
In the case of `CC(CN1CC(=O)NC(=O)C1)N1CC(=O)NC(=O)C1` (configuration not stated), the Potency result is “inactive”.
Regarding `Cc1ccc(NC(N)=O)cc1`, the Potency result was “inactive”.

System in another test: not listed separately
Briefly: qHTS assay to identify small molecule antagonists of the estrogen receptor alpha (ER-alpha) signaling pathway using the BG1 cell line (AID 743080; calls by dose curve;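 also: BG1 cells stimulated with 17beta-estradiol alongside compound; nearly all actives have a fitted effect of over 25% in size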). Conditions: BG1Luc4E2 ERE-luciferase antagonist mode, luminescence; series mostly up to 70.3 µM. The procedure, abridged:
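BG1-Luc-4E2 cells (endogenous full-length ER-alpha, 4xERE luciferase) hormone-starved 5 days in charcoal-stripped FBS, plated 4,000/well for 24 h, then compound plus 17beta-estradiol for 21.5 h at 37 C; ONE-Glo luminescence read.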
In the case of `CN(C)c1ccncc1`, the Potency entry is “inactive”.
In the case of `CCC(C)SSC(C)CC` (configuration not stated), the Potency entry is “inactive”.
Take `CN(C)CCc1c[nH]c2ccc(CS(=O)(=O)N3CCCC3)cc12`: the Potency entry was “inactive”.
On the same count and under the same terms, then `CC(C)(O)c1ccc(C(C)(C)O)cc1`, with “inactive”; and `CCCCOCCCC`, with “inactive”; and `C=CCOC(=O)CCCCCCCC`, with “inactive”.
As to `CC(=O)OC1CCC(C(C)(C)C)CC1` (configuration not stated), the Potency result is “inactive”.
On the same count and under the same terms, then `Cc1cc(C)c(C)c(C)c1`, with “inactive”; and `C[C@@H]1CC[C@@]2(OC1)O[C@H]1C[C@H]3[C@@H]4CC[C@H]5C[C@@H](O)CC[C@]5(C)[C@H]4CC(=O)[C@]3(C)[C@H]1[C@@H]2C`, with “inactive”.
The same measure, in the same setting: then `CC(=O)Nc1ccc(S(=O)(=O)Nc2cc(C)on2)cc1`, with “inactive”.
Take `CCCCCCCCCCCCCCCCN(C)C`: the activity change, negative = inhibition was -1.23% [at 8.47 µM] (inactive).
For `C/C=C/C(=O)CCCC`, the Potency entry is “inactive”.
Take `N=C(N)N1CCc2ccccc2C1`: the Potency result is “inactive”.
Regarding `CCN(CC)CC`, the Potency result is “inactive”.
Consider `Cc1ccc2cccnc2c1`, for which the Potency result was “inactive”.
As for `c1coc(Cn2cccc2)c1`, the Potency result was “inactive”.
Consider `O=C(O)/C=C(\CC(=O)O)C(=O)O`, for which the Potency entry is “inactive”.
In the case of `CC(C)(C)C(=O)NCCCC(=O)O`, the Potency result is “inactive”.
With `Cc1ccc(Br)cc1`, the Potency result is “inactive”.
Turning to `COC(=O)N/N=C/c1c[n+]([O-])c2ccccc2[n+]1[O-]`, the Potency result is “inactive”.
As to `COc1cc(OC)cc(OC)c1`, the Potency entry is “inactive”.
Regarding `Cc1ccc(NC(N)=O)cc1`, the Potency result is “inactive”.

System in another test: not listed separately
Put plainly: qHTS assay to identify small molecule antagonists of the estrogen receptor alpha (ER-alpha) signaling pathway using the BG1 cell line - cell viability counter screen (AID 743081).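 Also: compound given together with 17beta-estradiol as the ER stimulus; nearly all actives have a fitted effect of over 45% in size.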 Conditions: BG1Luc4E2 viability, CellTiter-Fluor, 22 h; series mostly up to 70.3 µM.
For `O=c1c(O)c(O)c1=O`, the molecule was called inactive.
In the case of `CN(C)c1ccncc1`, the result was inactive.
In the case of `CCC(C)SSC(C)CC` (configuration not stated), the molecule was called inactive.
Turning to `CCOCCOCCOC(C)=O`, the outcome was inactive.
For the molecule `CN(C)CCc1c[nH]c2ccc(CS(=O)(=O)N3CCCC3)cc12`, the molecule was called inactive.
On to `CC(C)(O)c1ccc(C(C)(C)O)cc1`, for which the molecule was called inactive.
In the case of `CCCCOCCCC`, the result was inactive.
Consider `C=CCOC(=O)CCCCCCCC`, for which the call was inactive.
Still for that read-out and setting: for `CCCCCCC(=O)c1ccccc1` the value was “inactive”; for `C/C(Cl)=C/CCl`, “inactive”; for `CC(=O)OC1CCC(C(C)(C)C)CC1` (configuration not stated), “inactive”.
As to `CCOC(=O)c1ccc(N(C)C)cc1`, the result was inactive.
Same read-out and setting: then `Cc1cc(C)c(C)c(C)c1`, with “inactive”.
In the case of `C[C@@H]1CC[C@@]2(OC1)O[C@H]1C[C@H]3[C@@H]4CC[C@H]5C[C@@H](O)CC[C@]5(C)[C@H]4CC(=O)[C@]3(C)[C@H]1[C@@H]2C`, the outcome was inactive.
On to `CCCCCC(CC)OC(=O)CCCOc1ccc(Cl)cc1Cl` (configuration not stated), for which the molecule was called inactive.
For `COc1ccc2cc(CCC(C)=O)ccc2c1`, the call was inactive.
With `CC(=O)Nc1ccc(S(=O)(=O)Nc2cc(C)on2)cc1`, the result was inactive.
In the case of `CCCCCCCCCCCCCCCCN(C)C`, the activity change, negative = cytotoxicity is -2.87% [at 8.47 µM] (inactive).
Regarding `C/C=C/C(=O)CCCC`, the molecule was classed as inactive.
Same read-out and setting: then `N=C(N)N1CCc2ccccc2C1`, with “inactive”.
With `CCN(CC)CC`, the call was inactive.
With `Cc1ccc2cccnc2c1`, the result was inactive.
Regarding `C=CC(=O)OCCOCCOCC`, the molecule was called inactive.
Same read-out and setting: then `c1coc(Cn2cccc2)c1`, with “inactive”; and `Cc1nnc(C(=O)NC(C)(C)c2nc(C(=O)NCc3ccc(F)cc3)c(O)c(=O)n2C)o1`, with “inactive”; and `O=C(O)/C=C(\CC(=O)O)C(=O)O`, with “inactive”.
Same read-out and setting: for `CC(C)(C)C(=O)NCCCC(=O)O` the value was “inactive”.
Regarding `Cc1cc(N)no1`, the result was inactive.
Regarding `Cc1ccc(Br)cc1`, the result was inactive.
For the molecule `COC(=O)N/N=C/c1c[n+]([O-])c2ccccc2[n+]1[O-]`, the outcome was inactive.
As for `COc1cc(OC)cc(OC)c1`, the call was inactive.
Same read-out and setting: then `Cc1ccc(O)c(C(=O)c2ccccc2)c1`, with “inactive”.
Consider `CC(CN1CC(=O)NC(=O)C1)N1CC(=O)NC(=O)C1` (configuration not stated), for which the result was inactive.
The same measure, in the same setting: for `Cc1ccc(NC(N)=O)cc1` the value was “inactive”.
